We go through 52 compounds from PubChem BioAssay AID1851 (National Center for Advancing Translational Sciences (NCATS), 2009).

Out of some 16,000 compounds screened, about 2,600 (16%) were called active. Another 20% or so got no clear call; they are omitted. Only a sample is shown. Unmarked numbers belong to inactive results. The call rests on the fitted dose curve; in most records, active means well fitted curve in the direction sought with a large enough effect; inconclusive means small, poorly fitted or top-dose-only effect, or effect the other way; inactive means no such curve, though single readings can be large or run the other way.
On the % scale 0 is the no-effect control and ±100 the full control effect.

Sequence of Cytochrome P450 2D6 (Homo sapiens) (P10635 whole entry, looked up): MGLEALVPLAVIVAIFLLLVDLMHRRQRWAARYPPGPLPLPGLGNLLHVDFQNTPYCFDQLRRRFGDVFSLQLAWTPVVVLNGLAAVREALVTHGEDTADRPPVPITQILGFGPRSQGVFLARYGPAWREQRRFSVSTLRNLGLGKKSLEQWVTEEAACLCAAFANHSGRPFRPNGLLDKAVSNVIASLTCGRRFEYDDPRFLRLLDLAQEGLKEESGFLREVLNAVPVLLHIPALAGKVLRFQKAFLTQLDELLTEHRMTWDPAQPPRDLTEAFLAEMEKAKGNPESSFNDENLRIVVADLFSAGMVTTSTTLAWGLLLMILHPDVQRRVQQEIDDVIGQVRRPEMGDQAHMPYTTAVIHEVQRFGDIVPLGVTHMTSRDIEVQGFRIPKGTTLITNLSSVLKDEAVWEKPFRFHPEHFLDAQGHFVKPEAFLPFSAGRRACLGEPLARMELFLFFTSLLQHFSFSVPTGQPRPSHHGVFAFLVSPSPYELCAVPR

The test concerns the target Cytochrome P450 2D6 (Homo sapiens) (UniProt P10635). Description: Cytochrome panel assay with activity outcomes. Conditions: recombinant CYP, pro-luciferin dealkylation, luminescence, p450-cyp2d6; series mostly up to 57.1 µM; activity, negative = inhibition: at the top concentration.
In the case of `COc1ccc(/C=N/NC(N)=S)cc1OC(=O)c1cccc2ccccc12`, the “activity, negative = inhibition” value was 14.2%. On to `COc1cc2cc3c4cc(OC)c(OC)cc4cc[n+]3c(C)c2cc1OC`, for which the activity, negative = inhibition is 4.46% [at 25.6 µM]. In the case of `Cc1cccnc1NC(=O)C12CCC(C)(C(=O)O1)C2(C)C` (configuration not stated), the “activity, negative = inhibition” value is 6.8%.

Consider `c1cncc(-c2nc(N3CCNCC3)c3ccccc3n2)c1`, for which the AC50 is 7.94 µM (active). Turning to `O=C(OC1CCN(c2ncc(C(F)(F)F)cc2Cl)CC1)c1cccc(C(F)(F)F)c1`, the “activity, negative = inhibition” value is -3.01%. Take `CN(C)c1nc(-c2cccnc2)nc2ccccc12`: the AC50 is 15.8 µM (active). Turning to `O=c1c(-c2ccccc2)nc2cnc(Oc3cccc(Cl)c3)nc2n1C1CC1`, the “activity, negative = inhibition” value is -7.95%. `COc1c(F)c(F)c(C(=O)O)c(Nc2ccc(C)cc2)c1F`: the “activity, negative = inhibition” value is -9.49%. `Cc1ccccc1C(=O)NC(NCc1ccco1)C(Cl)(Cl)Cl` (configuration not stated): the “activity, negative = inhibition” value is -0.249%. In the case of `Cc1ccc(CSc2nc3c(c(SCC(=O)O)n2)CCCC3)cc1`, the “activity, negative = inhibition” value is 22.3%. Still for that read-out and setting: for `CCOC(=O)c1c(NC(=O)/C=C/c2ccc3c(c2)OCO3)sc(C)c1CC` the value was -4.86%.

For `C[C@@H](NCc1cc(Br)cc2[nH]c(=O)c(=O)[nH]c12)P(=O)(O)O`, the “activity, negative = inhibition” value is -8.92%. On the same count and under the same terms, for `COc1ccc(C2=NC(C(F)(F)F)(C(F)(F)F)c3c(n(C)c(=O)n(C)c3=O)N2)cc1` the value was 2.5%; for `O=C(Cc1ccc(S(=O)(=O)N2CCOCC2)s1)Nc1nc2c(s1)CCCC2`, -28.9%. Regarding `O=C(O)CCSC1=NCCN1`, the “activity, negative = inhibition” value is 15.4% [at 11.4 µM]. Take `NC(=O)Nc1n[nH]c(-c2ccccc2)n1`: the activity, negative = inhibition is 9.86% [at 11.4 µM]. As for `COc1ccc(N(CC(=O)NN=C2CCCC2)S(=O)(=O)c2ccccc2)cc1`, the “activity, negative = inhibition” value was -23.6%.

Turning to `O=C(Nc1cc(C(F)(F)F)ccc1N1CCCCC1)c1ccc(Br)o1`, the “activity, negative = inhibition” value is 0.271%. As to `O=C(OCn1ncc(Cl)c(Cl)c1=O)c1cccc(C(F)(F)F)c1`, the “activity, negative = inhibition” value is -11.7%.

Regarding `COc1cccc(Nc2ncc(C(=O)O)c3ccccc23)c1`, the “activity, negative = inhibition” value was -14.6%. Take `S=C(NCc1ccccn1)Nc1cccc(Cl)c1`: the “activity, negative = inhibition” value is -6.51%.

`c1ccc2sc(NC3=NCN(C4CCCCCC4)CN3)nc2c1`: the AC50 was 1 µM (active). `Cn1nc(-c2ccc(N3CCOCC3)c(NS(=O)(=O)c3ccc(Cl)cc3)c2)c2ccccc2c1=O`: the “activity, negative = inhibition” value was -7.84%.

`COCCn1nc2cc(C(=O)NCc3cc(C(F)(F)F)cc(C(F)(F)F)c3)ccc2c1OC`: the concentration at half-maximal activity (AC50) was 2.51 µM (active). Same read-out and setting: for `c1ccc(-c2nc(N3CCCCCC3)nc(-n3ccnc3)n2)cc1` the value was 14.1 µM (active). For `CCCC(=O)Nc1nnc(CCN2CCCCC2)s1`, the AC50 is 15.8 µM (active).

For `CC(=O)Nc1ccc(S(=O)(=O)NCCc2ccc(F)cc2)cc1`, the AC50 is 15.8 µM (active). Regarding `Cc1ccc(C)c2sc(NC(=O)c3ccc(N4CCCCC4)c([N+](=O)[O-])c3)nc12`, the “activity, negative = inhibition” value was -8.77%.

For `Nc1n[nH]c2ccccc12`, the activity, negative = inhibition is -3.15% [at 11.4 µM].

Turning to `COc1cccc(Sc2cc(N3CCOCC3)nc(-c3ccccc3)n2)c1`, the “activity, negative = inhibition” value was -3.46%. For the compound `CC1(C)OC[C@@H]2O[C@H](n3cnc4c(N)nc(Cl)nc43)[C@@H](OS(C)(=O)=O)[C@@H]2O1`, the activity, negative = inhibition was 8.22% [at 11.4 µM].

As to `O=C(Nc1nc(-c2ccccc2)cs1)c1cccc([N+](=O)[O-])c1`, the “activity, negative = inhibition” value was 11.3%. On the same count and under the same terms, for `COC(=O)[C@H](C)NC(=O)[C@@H](C)CO` the value was -0.424% [at 11.4 µM]. Still for that read-out and setting: for `COc1cc2c3cc1Oc1cc(ccc1O)C[C@@H]1c4c(cc(OC)c(O)c4Oc4ccc(cc4)C[C@H]3[N+](C)(C)CC2)CC[N+]1(C)C` the value was 8.34% [at 11.4 µM]. Consider `CCN(CC)c1ccc(/C=C/c2nc3ccccc3s2)cc1`, for which the AC50 was 28.2 µM (active). For the compound `Cc1cc(C(=O)OC2CCOC2=O)c2ccccc2n1` (configuration not stated), the “activity, negative = inhibition” value is -0.0965%. Regarding `CCNCc1cc(OCC)c(OCC(=O)NCCc2ccccc2)cc1Cl`, the AC50 was 12.6 µM (active). Same read-out and setting: for `CCOc1ccc(NC(=S)N(Cc2ccc(N(C)C)cc2)Cc2ccco2)cc1` the value was 8.91 µM (active). Regarding `Cc1ccc(C(=O)NC(=S)Nc2ccc(S(=O)(=O)N3CCN(C)CC3)cc2)cc1`, the “activity, negative = inhibition” value is -15.3%. As usually defined, the AC50 is the concentration at which the activity in the assay is half-maximal. Consider `CC(C)CC1NC(=S)N(C2CCCCC2)C1=O` (configuration not stated), for which the “activity, negative = inhibition” value is 4.01%.

Consider `CCNc1ncc2nc(-c3cc(F)cc(F)c3)c(=O)n(Cc3cccs3)c2n1`, for which the “activity, negative = inhibition” value is 1.18%. As for `Cc1cccc(C(=O)NNC(=O)C(=O)NC(C)(C)C)c1`, the “activity, negative = inhibition” value was 8.26%. Turning to `CCc1cc2c(nc1CC)CCN(CC/C(C)=N/OC[C@@H](C)[C@H](OCc1ccccc1)C(C)C)C2`, the activity, negative = inhibition was -10.6% [at 11.4 µM]. Take `COc1ccc(/C=N/NC(=O)CCCC(=O)NC2CCCCC2)cc1`: the “activity, negative = inhibition” value is 16.3%.

Regarding `COCCCNC(=O)C1CC(=O)N(CCc2ccc(OC)c(OC)c2)C1` (configuration not stated), the “activity, negative = inhibition” value is 10.7%. Still for that read-out and setting: for `Cc1noc(NC(=O)Nc2ccccc2F)c1C#N` the value was 0.368% [at 11.4 µM]. On the same count and under the same terms, for `COC(=O)C/C=C1\c2ccccc2[C@H](OC)[C@H]1C` the value was 5.25% [at 11.4 µM]. For `Cc1ccccc1-c1nc(N(C)Cc2ccco2)c2ccccc2n1`, the AC50 is 3.16 µM (active). Consider `O=S(=O)(Nc1cccnc1Cl)c1ccc2c(c1)OCCO2`, for which the “activity, negative = inhibition” value was 0.444%. On to `O=C1C=C(NCCN2CCOCC2)CC(c2ccccc2)C1` (configuration not stated), for which the “activity, negative = inhibition” value was -11.2%.

As for `CCCc1nnc(NC(=O)CCC(=O)N2CCN(c3ccccn3)CC2)s1`, the “activity, negative = inhibition” value was -3.96%. With `Nc1ncnc2c1nc(-c1ccccc1)n2[C@H]1O[C@@H](CO)[C@@H](O)[C@H]1O`, the activity, negative = inhibition is 11.6% [at 11.4 µM].
